From PubChem BioAssay
C diff HTS: C. difficile growth inhibitors, primary screen, HTS; Clostridium difficile clinical isolate growth, OD600, 24 h; stronger effect = lower value; growth activity, negative = inhibition, % at 16 µg/mL (by protocol); 0.25% of 86,000 active;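 active = mean growth activity at or below -80% and every replicate also at or below -80%; inconclusive = mean at or below -80% but some replicate above -80%; inactive = mean growth activity above -80%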;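 note: 0% = DMSO wells and -100% = levofloxacin 16 µg/mL wells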
Pf Dd2 growth: P. falciparum Dd2 growth inhibitors, primary screen, SYBR Green fluorescence, single dose replicates | 72 h; stronger effect = lower value | activity change, % at 10 µM | 2.3% of 94,000 active | AID 1159554, 2015; in the data active = activity change below about -80%; inconclusive = no clear call, values can overlap the other calls
T cruzi growth: T. cruzi intracellular proliferation inhibitors, primary screen, cell-based, beta-gal Tulahuen parasites, NIH3T3 host, luminescence; T. cruzi beta-gal in NIH3T3, GalScreen luminescence, 90 h; inhibition, % at 8.34 µM; 5.9% of 77,000 active; AID 624255, 2012;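 active = mean inhibition above about 93%, with at least 55% of replicates each passing it, limit read from the data, passing the limit was not always enough; inconclusive = only one of those two conditions holds; inactive = neither condition holds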
Starred values were filed as active, the others as inactive; ? = inconclusive; / = not tested or not shown; ! = not confirmed by another sample. Rows were chosen to be rich in hits. Some 6.8% of all compounds tested hit in one or more screens of this group.

SMILES | C diff HTS | Pf Dd2 growth | T cruzi growth
C[C@@H]1CN([C@@H](C)CO)C(=O)c2cc(NC(=O)c3ccccc3)ccc2O[C@@H](C)CCCCO[C@@H]1CN(C)S(=O)(=O)c1ccc(F)cc1 | 8 | -81* | /
CCCNC(=O)N(C)C[C@@H]1Oc2cc(-c3ccncc3)ccc2S(=O)(=O)N([C@H](C)CO)C[C@@H]1C | -2 | -16 | 38
CO[C@H]1CN(C)C(=O)c2cc(NC(=O)c3cccc(F)c3)ccc2OC[C@H](C)N(C(C)=O)C[C@@H]1C | / | / | 41
C[C@@H]1CCCCO[C@H](CN(C)Cc2ccccc2)[C@H](C)CN([C@H](C)CO)C(=O)c2cc(NC(=O)CCC(F)(F)F)ccc2O1 | -2 | -29 | 70
Cc1ccc(S(=O)(=O)N[C@@H]2CC[C@H](CC(=O)NCCc3ccncc3)O[C@@H]2CO)cc1 | -3 | -7 | -4
COc1ccc2c3c([nH]c2c1)[C@H](CO)N(Cc1cc(F)ccc1F)CC31CCN(C(=O)C2CCC2)CC1 | 1 | -88* | /
COc1ccc(C#Cc2ccc([C@H]3[C@H]4CN(Cc5ccccc5F)CCCCN4[C@H]3CO)cc2)cc1 | 0 | -35 | 5
Cc1noc(C)c1NC(=O)Nc1ccc2c(c1)C(=O)N([C@@H](C)CO)C[C@@H](C)[C@H](CN(C)C(=O)Nc1ccc(C(F)(F)F)cc1)OCCCC[C@H](C)O2 | -4 | -40 | 17
O=C(Nc1cccc(F)c1)N1CC(=O)N2[C@H](C1)[C@@H](c1ccc(C#CC3CC3)cc1)[C@@H]2CO | -5 | -82* | /
C[C@@H]1CN([C@H](C)CO)C(=O)c2cccc(NC(=O)CCCCCC(=O)Nc3ccccc3N)c2O[C@@H]1CN(C)S(=O)(=O)c1ccccc1 | -7 | -89* | /
COc1ccc2c3c([nH]c2c1)[C@@H](CO)N(Cc1cccc(F)c1)CC31CCN(C(C)=O)CC1 | 3 | -93* | /
C[C@@H]1CN([C@@H](C)CO)S(=O)(=O)c2ccc(C#Cc3ccccc3)cc2O[C@@H]1CN(C)C | 4 | -57 | 21
C[C@@H]1CCCCO[C@@H](CN(C)C(=O)Nc2ccc3c(c2)OCO3)[C@H](C)CN([C@@H](C)CO)C(=O)c2cc(NC(=O)C3CCCCC3)ccc2O1 | 0 | -25 | 16
C[C@H](CO)N1C[C@H](C)[C@@H](CN(C)C(=O)Nc2ccc3c(c2)OCO3)Oc2ccc(NC(=O)Nc3ccc(C(F)(F)F)cc3)cc2CC1=O | 5 | -93* | /
COCC(=O)Nc1ccc2c(c1)OC[C@@H](C)N(C(=O)C1CCCC1)C[C@@H](C)[C@@H](OC)CN(C)C2=O | -1 | -45 | -42
CO[C@@H]1CN(C)C(=O)c2ccc(NC(C)=O)cc2OC[C@H](C)N(C(=O)c2ccccn2)C[C@@H]1C | / | 4 | -7
CC(C)c1cn(CC[C@@H]2CC[C@@H](NS(=O)(=O)c3ccccc3)[C@H](CO)O2)nn1 | -2 | 14 | 0
CCC(=O)N1CC2(C1)CN(Cc1ccc(Cl)cc1)[C@@H](CO)c1[nH]c3cc(OC)ccc3c12 | 3 | -90* | /
C[C@H]1CN([C@@H](C)CO)C(=O)CCCn2nncc2CO[C@@H]1CN(C)C(=O)Nc1ccc(N2CCCCC2)cc1 | -3 | -90*! | 8
Cc1ccc(S(=O)(=O)N(C)C[C@@H]2OCCCC[C@@H](C)Oc3ccc(NC(=O)Cc4ccccc4)cc3C(=O)N([C@H](C)CO)C[C@@H]2C)cc1 | / | -81* | 53
Cc1ccc(-c2ccc([C@@H]3[C@H](CO)N4CCCCN(S(=O)(=O)c5ccccc5C)C[C@@H]34)cc2)cc1 | 17 | -82* | -15
O=C(Nc1ccccc1F)N1CCCCN2[C@H](CO)[C@H](c3ccc(C#Cc4ccccc4)cc3)[C@H]2C1 | 5 | -69 | 42
C[C@H](CO)N1C[C@H](C)[C@@H](CN(C)S(=O)(=O)c2ccc(F)cc2)Oc2ccc(NC(=O)Nc3cccc4ccccc34)cc2C1=O | 2 | -16 | 19
Cc1ccc(S(=O)(=O)N(C)C[C@H]2OCCCC[C@H](C)Oc3ccc(NC(=O)c4ccccc4)cc3C(=O)N([C@@H](C)CO)C[C@H]2C)cc1 | / | -86* | -40
C[C@@H]1CCCCO[C@H](CN(C)C(=O)Nc2ccc3c(c2)OCO3)[C@H](C)CN([C@@H](C)CO)C(=O)c2cc(N(C)C)ccc2O1 | -3 | / | 72
SMILES | C diff HTS | Pf Dd2 growth | T cruzi growth
COc1ccc(S(=O)(=O)N(C)C[C@@H]2Oc3ccc(NC(=O)CCCCCC(=O)Nc4ccccc4N)cc3CC(=O)N([C@@H](C)CO)C[C@@H]2C)cc1 | -5 | -92* | 30
C[C@@H]1CCCCO[C@H](CN(C)S(=O)(=O)c2ccccc2)[C@@H](C)CN([C@@H](C)CO)C(=O)c2cc(NC(=O)Cc3ccccc3)ccc2O1 | / | -67 | /
COc1ccc(S(=O)(=O)Nc2cccc3c2O[C@@H](CN(C)S(=O)(=O)c2c(C)noc2C)[C@H](C)CN([C@H](C)CO)C3=O)cc1 | / | 3 | -33
Cc1ccc(S(=O)(=O)N(C)C[C@@H]2Oc3c(NC(=O)c4cnccn4)cccc3C(=O)N([C@@H](C)CO)C[C@@H]2C)cc1 | 7 | -18 | 56
N#C[C@H]1[C@@H](c2ccc(C#Cc3ccccc3F)cc2)[C@H](CO)N1C(=O)C1CC1 | -16 | -35 | 95
C[C@@H]1CN([C@@H](C)CO)C(=O)c2cc(NC(=O)Nc3cccc4ccccc34)ccc2O[C@@H](C)CCCCO[C@H]1CN(C)C(=O)c1ccccc1 | -4 | 3 | 41
C[C@@H]1CN([C@H](C)CO)S(=O)(=O)c2ccc(C#Cc3ccncc3)cc2O[C@H]1CN(C)S(=O)(=O)c1ccc(F)cc1 | 4 | -86* | 107
COCC#Cc1ccc2c(c1)O[C@@H](CN(C)S(=O)(=O)c1cccc(OC)c1)[C@H](C)CN([C@@H](C)CO)S2(=O)=O | -1 | -37 | 49
CCC(=O)Nc1ccc2c(c1)C(=O)N(C)C[C@@H](OC)[C@@H](C)CN(C(=O)c1cnccn1)[C@@H](C)CO2 | / | 22 | 35
CO[C@H]1CN(C)C(=O)c2cc(NC(=O)CC(F)(F)F)ccc2OC[C@@H](C)N(C(=O)C2CCOCC2)C[C@@H]1C | 3 | 21 | /
COc1ccc(NC(=O)N2CC(=O)N3[C@H](C2)[C@@H](c2ccc(-c4ccccc4)cc2)[C@@H]3CO)cc1 | 1 | -19 | /
COc1ccc(S(=O)(=O)N(C)C[C@H]2OCCCC[C@H](C)Oc3ccc(NC(=O)Nc4cccc5ccccc45)cc3C(=O)N([C@H](C)CO)C[C@H]2C)cc1 | 6 | -86* | 80
C[C@@H]1CN([C@H](C)CO)C(=O)c2cccc(NC(=O)Nc3ccccc3)c2O[C@H]1CN(C)Cc1ccc(C(=O)Nc2ccccc2N)cc1 | -2 | -78 | 91
CCCN(C)C[C@H]1OCCCC[C@H](C)Oc2ccc(NS(=O)(=O)c3ccc(OC)cc3)cc2C(=O)N([C@H](C)CO)C[C@H]1C | 1 | -86* | 82
C[C@H](CO)N1C[C@H](C)[C@H](CN(C)C(=O)Nc2ccc(C(F)(F)F)cc2)Oc2c(NC(=O)Nc3ccccc3)cccc2C1=O | -29 | -30 | 57
OC[C@@H]1[C@@H](c2ccc(-c3ccccc3F)cc2)[C@H]2CN(Cc3cncnc3)CCCCN12 | -2 | -13 | 46
